M1 antag: antagonists of rat M1 muscarinic receptor; Muscarinic acetylcholine receptor M1 (Rattus norvegicus), P08482; CHO-M1 cells, Fluo-4 calcium, ACh EC80 antagonist mode; active compounds read low; B-score at 10 µM; 3.4% of 64,000 active; AID 628, 2007;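 active = calcium fluorescence response, raw or row-and-column corrected B-score, differing from the plate sample mean either way at a set confidence level, mostly lower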
Target sequence (P08482 whole entry, looked up): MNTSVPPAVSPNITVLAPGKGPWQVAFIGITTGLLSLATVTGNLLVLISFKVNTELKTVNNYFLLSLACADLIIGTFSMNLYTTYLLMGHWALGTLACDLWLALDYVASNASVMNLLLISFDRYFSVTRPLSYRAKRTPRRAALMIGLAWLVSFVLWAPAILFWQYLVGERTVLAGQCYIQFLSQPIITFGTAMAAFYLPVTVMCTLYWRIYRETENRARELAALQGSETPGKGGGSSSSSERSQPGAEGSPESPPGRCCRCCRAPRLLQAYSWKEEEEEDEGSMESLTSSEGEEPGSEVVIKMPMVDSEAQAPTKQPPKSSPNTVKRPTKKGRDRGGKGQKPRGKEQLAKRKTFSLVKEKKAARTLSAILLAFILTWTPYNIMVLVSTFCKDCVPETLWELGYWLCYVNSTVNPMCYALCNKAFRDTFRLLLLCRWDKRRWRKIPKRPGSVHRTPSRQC
MKP-1 inh: MKP-1 phosphatase inhibitors, primary screen, biochemical, in vitro | Dual specificity protein phosphatase 1 (Homo sapiens), P28562 | recombinant MKP-1, OMFP hydrolysis fluorescence | inhibition, %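 (compounds tested at a single concentration somewhere between 10 and 100 µM)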 | 0.15% of 65,000 active;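 active = inhibition above about 50%, limit read from the data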
Cdc25B inh: inhibitors of Cdc25B phosphatase catalytic domain, primary screen, biochemical, OMFP fluorescence. inhibition, %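 (compounds tested at 10 µM final in the well)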. 0.1% of 65,000 active. M-phase inducer phosphatase 2 (Homo sapiens), P30305. AID 368, 2006. recombinant Cdc25B, OMFP fluorescence Ex485/Em525; in the data active = inhibition above about 50%
MMP13 inh: human MMP13 inhibitors, primary screen, biochemical, FRET peptide cleavage | MMP-13 fTHP FRET cleavage, Mca fluorescence | inhibition, % at 4 µM | 0.07% of 65,000 active;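 active = inhibition above the mean of compound-free control plate wells plus 3 SD, cut at about 14% in these data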
Hsp90 block: tumor Hsp90 inhibitors, primary screen, cell lysate, fluorescence polarization, NCI-N417 lysate; AID 429, 2006; 0.35% of 64,000 active; Heat shock protein HSP 90-alpha (Homo sapiens), P07900; inhibition, % at 30 µM; Cy3B-geldanamycin FP displacement;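 active = inhibition above 50%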
M1 agonist: M1 muscarinic receptor agonists, primary screen, CHO-M1 cells, Fluo-4 calcium, agonist mode; Muscarinic acetylcholine receptor M1; 3% of 64,000 active; Fluo-4 calcium fluorescence; active compounds read high; B-score at 10 µM;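 active = fluorescence rise, raw or as B-score row- and column-corrected plate score, outside the 99.7% band of its plate's samples, either direction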
M1 antag conf: rat M1 muscarinic receptor antagonists, confirmation, CHO cells, Fluo-4 calcium, duplicate; shares compounds with M1 antag; ACh EC80 antagonism; active compounds read low; calcium response (max-min fluorescence) at 10 µM; 43% of 1,700 active;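 active = calcium response below the same-plate mean of wells given acetylcholine alone at its 80%-effect dose, minus 3 SD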
mGluR4 antag: human mGluR4 response to M1 antagonist hits, M1 allosteric modulator project, cell-based, antagonist mode, secondary assay 1. shares compounds with M1 antag. CHO-mGluR4 calcium flux, Fluo-4 fluorescence, glutamate EC80; active compounds read low. fluorescence response (max-min) at 10 µM. 0.9% of 1,700 active. AID 678, 2007;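 active = fluorescence response below the plate's average for near-maximal glutamate wells, less 3 SD of those wells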;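 also: raw unnormalized fluorescence span taken in the window right after glutamate addition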
Large screens that a line does not name were inactive (follow-up assays come after a bar, where shown). Shown are actives, neighbours in structure and some others; about 6.1% of the full set was active somewhere.

Cc1onc(-c2c(Cl)cccc2Cl)c1C(=O)N1CCc2ccccc21	M1 antag -8.3 | M1 antag conf 120 | mGluR4 antag inactive
Cc1nnc(SCC(=O)Nc2ccc(S(=O)(=O)N3CCCC3)cc2)n1N	M1 antag -4.7 | M1 antag conf 276 | mGluR4 antag inactive
Cc1cc(NC(=O)CC(CN(C)S(=O)(=O)c2ccccc2)c2ccccc2)no1 (configuration not stated)	none
COc1cccc(C2=CC(c3ccccc3)n3nnnc3N2)c1 (configuration not stated)	none
O=C(Cn1cc(C(F)(F)F)ccc1=O)N1CCN(S(=O)(=O)c2ccccc2)CC1	none
CN(C(=O)c1cnccn1)c1nnc(-c2cccnc2)s1	none
Cc1ccc(S(=O)(=O)Nc2nncs2)cc1	none
CCCS(=O)(=O)N1CCC(C(=O)NCCN2CCC(Cc3ccccc3)CC2)CC1	M1 antag -4.6 | M1 antag conf 467 | mGluR4 antag inactive
CCN1CCN(c2ncc(C(=O)Nc3c(F)cc(F)cc3Br)c3ccccc23)CC1	M1 antag -10 | M1 antag conf 201 | mGluR4 antag inactive
COc1cc2nc(N3CCNCC3)nc(N)c2cc1OC	M1 antag -1.4 | M1 antag conf inactive | mGluR4 antag inactive
CC(C)Nc1nc(NC(C)C)nc(C(N)=O)n1	none
CCOc1ccccc1C(=O)Nn1c(C2CCC2)nc2ccccc2c1=O	none
COc1ccc(N2C(=O)CC(NCc3ccncc3)C2=O)cc1 (configuration not stated)	none
Cc1noc(C)c1S(=O)(=O)N1CCC(C(=O)NCCN2CCC(C)CC2)CC1	M1 antag -4.3 | M1 antag conf inactive | mGluR4 antag inactive
O=C(c1ccc(=O)[nH]c1)N(Cc1ccco1)C1(C(=O)NC2CCCC2)CCCCC1	none
COC(=O)C(C#N)c1nc2ccccc2nc1N1CCCC1 (configuration not stated)	none
CCN(CCCNC(=O)COc1cc(=O)n(C)c2ccccc12)c1cccc(C)c1	M1 antag -1.9 | M1 antag conf inactive | mGluR4 antag inactive
COC(=O)Nc1nc2c(s1)CCCC2	M1 antag -3.1 (no result: Hsp90 block) | M1 antag conf inactive | mGluR4 antag inactive
CCC(C)NC(=O)CS(=O)Cc1nc(-c2ccccc2C)oc1C (configuration not stated)	none
CC(C)[N+](C)(CCOC(=O)C1c2ccccc2Oc2ccccc21)C(C)C	M1 antag -16 | M1 antag conf 19 | mGluR4 antag inactive
CN=c1sc2ccccc2n1CC(O)COCc1ccco1 (configuration not stated)	none
CCCC(O)(CCN1CCOCC1)c1ccc(Br)cc1 (configuration not stated)	M1 antag -3.6 | M1 antag conf 283 | mGluR4 antag inactive
CCCN(CCC)C(=O)COc1cc(=O)n(CC)c2ccccc12	none
COc1ccccc1C(=O)Nn1c(C2CCC2)nc2ccccc2c1=O	M1 antag -3.3 | M1 antag conf inactive | mGluR4 antag inactive
COc1ccc2nc(SCc3nc(N)nc(Nc4ccccc4)n3)[nH]c2c1	none
c1ccc(-c2oc3ncnc(NCCCn4ccnc4)c3c2-c2ccccc2)cc1	M1 antag -3.9 | M1 antag conf inactive | mGluR4 antag 145
COc1cc(-n2c3nc4ccccc4nc3c3c(=O)n(Cc4ccco4)cnc32)cc(OC)c1OC	none
Cc1nnc(SCCn2c(N3CCCCC3)nc3c2c(=O)[nH]c(=O)n3C)s1	none
COc1ccc(CN2CCN(C(=O)c3cccs3)CC2)cc1	none
CC1CCCN(CC(=O)Nc2ccc(S(=O)(=O)N3CCCCCC3)cc2)C1 (configuration not stated)	M1 antag -2.1 | M1 antag conf 375 | mGluR4 antag inactive
CC1CCCCN1CCn1cnc2c([nH]c3ccccc32)c1=O (configuration not stated)	M1 antag -6.9 | M1 antag conf 355 | mGluR4 antag inactive
CCS(=O)(=O)N1CCC(C(=O)N2CCc3ccccc3C2)CC1	none
CCn1c(SCc2ccc(C#N)cc2)nnc1-c1ccc(S(=O)(=O)N2CCCCC2)cc1	none
CCCCN(C(=O)c1ccc(Cl)cc1)C1CC2CCC(C1)N2C (configuration not stated)	M1 antag -2.1 | M1 antag conf 369 | mGluR4 antag inactive
CCOC(=O)c1ccc(NC(=O)CSc2nc(C)nc3c2c(=O)n(C)c(=O)n3C)cc1	none
CCOC(=O)Cn1c(=O)oc2cc(S(=O)(=O)N3CCc4ccccc43)ccc21	M1 antag -3.7 | M1 antag conf inactive | mGluR4 antag inactive
O=C(COC(=O)C12CC3CC(CC(O)(C3)C1)C2)NC(=O)NCc1ccco1	M1 antag -17 | M1 antag conf 571 | mGluR4 antag inactive
CC(C)(CN=C1NS(=O)(=O)c2ccccc21)CNC(=O)CN1C(=O)c2ccccc2C1=O	none
CCCCCn1c(SCCc2ccccc2)nc2c1c(=O)[nH]c(=O)n2C	none
N#CC1=C2SCN(c3ccccc3)CN2C(=O)CC1c1c(Cl)cccc1Cl (configuration not stated)	none
CCN(CC)CCOC(=O)C(c1ccccc1)c1ccccc1	M1 antag -13 | M1 antag conf 19 | mGluR4 antag inactive
COCCOC(=O)c1c(C)oc2ccc(OC(=O)c3c(OC)cccc3OC)cc12	none
CCn1c(=O)cc(SCC(=O)N2CCN(C3CCCCC3)CC2)c2ccccc21	M1 antag -5.1 | M1 antag conf 256 | mGluR4 antag inactive
COc1ccc(CNC(=O)CN(CC2CCCO2)C(=O)CNS(=O)(=O)c2ccccc2)cc1 (configuration not stated)	M1 antag -2.4 | M1 antag conf inactive | mGluR4 antag inactive
O=C(NCCN1CCOCC1)c1cc2sccc2n1Cc1ccc(Cl)cc1	M1 antag -4.5 | M1 antag conf 349 | mGluR4 antag inactive
COCCCn1c(SCC(=O)N2CCCC(C)C2)nnc1-c1ccco1 (configuration not stated)	none
Oc1[nH]c2ccccc2c1/C=N/c1nccs1	none

From PubChem BioAssay
